Compounds without any hit were thinned out: in the full panel of roughly 79,000, 15% have a hit. Unmarked numbers belong to inactive results. Activity calls are given as the source filed them. No stated cut-off is given here; in the data, active means growth inhibition above about 70%; inactive means the rest.

A short description of test [1]: NCI Yeast Anticancer Drug Screen. Data for the rad50 strain (AID 155).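 Further: 0% = growth of vehicle-only cultures of the same strain.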 The following applies: S. cerevisiae rad50 strain growth inhibition, active compounds read high. The procedure, abridged: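 Yeast carrying a defined DNA repair defect were exposed to test compounds, and growth was compared with vehicle-treated controls to give percent inhibition.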
The nature of test [2]: NCI Yeast Anticancer Drug Screen. Data for the mec2-1 strain (AID 157). The following applies: S. cerevisiae mec2-1 strain, active compounds read high. The procedure, abridged:
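Vehicle-treated cultures served as reference for growth inhibition of compound-exposed mec2-1 yeast.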

The nature of test [3]: NCI Yeast Anticancer Drug Screen. Data for the sgs1 mgt1 strain (AID 161).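 Further: 0% = growth of cultures given vehicle only.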 The following applies: S. cerevisiae sgs1 mgt1 strain, active compounds read high. The method, boiled down: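 Genetically altered yeast, compound exposure, growth inhibition relative to vehicle.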
Test [4] is described as follows: NCI Yeast Anticancer Drug Screen. Data for the cln2 rad14 strain (AID 165).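 Further: 0% = growth equal to vehicle treated cultures.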 The following applies: S. cerevisiae cln2 rad14 strain, active compounds read high. The procedure, abridged: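 Each compound was tested on cln2 rad14 yeast. Inhibition of growth was calculated against vehicle-exposed controls.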
A short description of test [5]: NCI Yeast Anticancer Drug Screen. Data for the bub3 strain (AID 167). To be noted: S. cerevisiae bub3 mutant strain, active compounds read high. The procedure, abridged:
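Compounds were applied to a genetically altered yeast strain carrying a cell-cycle control defect. Growth inhibition was scored against vehicle-treated controls.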

Test [6] is described as follows: NCI Yeast Anticancer Drug Screen. Data for the mlh1 rad18 strain (AID 175). The following applies: S. cerevisiae mlh1 rad18 strain growth inhibition, active compounds read high. The method, boiled down:
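Vehicle-treated cultures served as the reference for growth inhibition in a yeast strain carrying DNA damage repair alterations exposed to each compound.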

[7] abbreviates: at 5.0 µM (retest, dose inferred, filed as 0.5).
[8] abbreviates: at 50.0 µM (retest, dose inferred, filed as 5.0).

As to `CCCCCCCCCCCC[n+]1ccc(CCCCCCCCC)cc1`, the growth inhibition in test [1] (setting [7]) was 99% (active); in test [1] (setting [8]) it was 99% (active); in test [1] (at 50.0 µM) it was 99% (active); in test [2] (setting [7]), 100% (active); in test [2] (setting [8]), 99% (active); in test [2] (at 50.0 µM) it was 99.3% (active). For the same compound, the growth inhibition in test [3] (setting [7]) is 100% (active); in test [3] (setting [8]), 99% (active); in test [3] (at 50.0 µM), 99.5% (active); in test [4] (setting [7]) it was 98% (active); in test [4] (setting [8]), 99% (active); in test [4] (at 50.0 µM), 98.5% (active). The growth inhibition in test [5] (setting [7]) is 100% (active); in test [5] (setting [8]), 99% (active); in test [5] (at 50.0 µM), 98.8% (active); in test [6] (setting [7]) it was 99% (active); in test [6] (setting [8]), 99% (active); in test [6] (at 50.0 µM), 97.6% (active).

As for `CCC(C)C(N)C(=O)NC(CC(N)=O)C(=O)NC(CC(C)C)C(=O)NC(CCCCN)C(=O)NC(C)C(=O)NC(CC(C)C)C(=O)NC(C)C(=O)NC(C)C(=O)NC(CC(C)C)C(=O)NC(C)C(=O)NC(CCCCN)C(=O)NC(CCCCN)C(=O)NC(C(=O)NC(CC(C)C)C(N)=O)C(C)CC` (configuration not stated), the growth inhibition in test [1] (setting [7]) was -2%; in test [1] (setting [8]) it was 99% (active); in test [1] (at 50.0 µM), 93.3% (active); in test [2] (setting [7]) it was 6%; in test [2] (setting [8]) it was 100% (active); in test [2] (at 50.0 µM) it was 94.2% (active). Further, the growth inhibition in test [3] (setting [7]) was -3%; in test [3] (setting [8]), 99% (active); in test [3] (at 50.0 µM), 93.8% (active); in test [4] (setting [7]), 4%; in test [4] (setting [8]), 98% (active); in test [4] (at 50.0 µM), 92% (active). The growth inhibition is -6% in test [5] (setting [7]); 99% (active) in test [5] (setting [8]); 93.6% (active) in test [5] (at 50.0 µM); 0% in test [6] (setting [7]); 99% (active) in test [6] (setting [8]); 92.8% (active) in test [6] (at 50.0 µM).

As for `O=C(Cc1nc2cc(Cl)c(Cl)cc2nc1CC(=O)c1cccnc1)c1cccnc1`, the growth inhibition in test [1] (setting [7]) was -7%; in test [1] (setting [8]), 96% (active); in test [1] (at 50.0 µM) it was 96.3% (active); in test [2] (setting [7]) it was -17%; in test [2] (setting [8]), 96% (active); in test [2] (at 50.0 µM), 98.2% (active). Moreover, the growth inhibition was -12% in test [3] (setting [7]); 97% (active) in test [3] (setting [8]); 92.6% (active) in test [3] (at 50.0 µM); -5% in test [4] (setting [7]); 98% (active) in test [4] (setting [8]); 94.3% (active) in test [4] (at 50.0 µM). For the same compound, the growth inhibition was -1% in test [5] (setting [7]); 98% (active) in test [5] (setting [8]); 95.4% (active) in test [5] (at 50.0 µM); -2% in test [6] (setting [7]); 98% (active) in test [6] (setting [8]); 97.8% (active) in test [6] (at 50.0 µM).

With `CSc1nc(C)c(C(=O)CCN2CCN(c3ccccn3)CC2)s1`, the growth inhibition in test [1] (setting [7]) is -3%; in test [1] (setting [8]) it was 99% (active); in test [1] (at 50.0 µM), 86.8% (active); in test [2] (setting [7]) it was -3%; in test [2] (setting [8]), 100% (active); in test [2] (at 50.0 µM), 78% (active). For the same compound, the growth inhibition in test [3] (setting [7]) is -23%; in test [3] (setting [8]) it was 99% (active); in test [3] (at 50.0 µM) it was 66.2%; in test [4] (setting [7]) it was -2%; in test [4] (setting [8]), 99% (active); in test [4] (at 50.0 µM), 43.4%. The growth inhibition in test [5] (setting [7]) is -1%; in test [5] (setting [8]), 100% (active); in test [5] (at 50.0 µM) it was 79.5% (active); in test [6] (setting [7]) it was -3%; in test [6] (setting [8]) it was 99% (active); in test [6] (at 50.0 µM), 58.6%.

As to `COc1cc2c(c(OC)c1OC)-c1ccc(NCc3ccccc3)c(=O)cc1[C@@H](NC(C)=O)CC2`, the growth inhibition in test [1] (setting [7]) was 17%; in test [1] (setting [8]) it was 96% (active); in test [1] (at 50.0 µM) it was 49%; in test [2] (setting [7]), 9%; in test [2] (setting [8]), 89% (active); in test [2] (at 50.0 µM) it was 80.8% (active). The growth inhibition in test [3] (setting [7]) is 16%; in test [3] (setting [8]), 98% (active); in test [3] (at 50.0 µM), 68.3%; in test [4] (setting [7]), 18%; in test [4] (setting [8]), 98% (active); in test [4] (at 50.0 µM), 73.7% (active). The growth inhibition in test [5] (setting [7]) was 14%; in test [5] (setting [8]), 88% (active); in test [5] (at 50.0 µM), 68.3%; in test [6] (setting [7]), 16%; in test [6] (setting [8]) it was 97% (active); in test [6] (at 50.0 µM), -53.5%.

With `CC(C)c1ccc(C(=O)OC2CCCC2)cc1`, the growth inhibition in test [1] (setting [7]) was 8%; in test [1] (setting [8]), 98% (active); in test [1] (at 50.0 µM), 96.5% (active); in test [2] (setting [7]) it was 9%; in test [2] (setting [8]) it was 100% (active); in test [2] (at 50.0 µM) it was 99.2% (active). The growth inhibition in test [3] (setting [7]) is 9%; in test [3] (setting [8]) it was 99% (active); in test [3] (at 50.0 µM), 54.6%; in test [4] (setting [7]), 6%; in test [4] (setting [8]) it was 99% (active); in test [4] (at 50.0 µM), 94.3% (active). The growth inhibition in test [5] (setting [7]) was 4%; in test [5] (setting [8]) it was 99% (active); in test [5] (at 50.0 µM), 53%; in test [6] (setting [7]), 4%; in test [6] (setting [8]), 99% (active); in test [6] (at 50.0 µM), 93.3% (active).

Consider `CC(C)(C)c1ccc(O)c(Br)c1`, for which the growth inhibition in test [1] (setting [7]) is 0%; in test [1] (setting [8]), -4%; in test [1] (at 50.0 µM) it was 90.9% (active); in test [2] (setting [7]), -38%; in test [2] (setting [8]), 5%; in test [2] (at 50.0 µM), 79.8% (active). In addition, the growth inhibition is 0% in test [3] (setting [7]); 2% in test [3] (setting [8]); 83.8% (active) in test [3] (at 50.0 µM); 1% in test [4] (setting [7]); -4% in test [4] (setting [8]); 35.5% in test [4] (at 50.0 µM). In addition, the growth inhibition in test [5] (setting [7]) was 31%; in test [5] (setting [8]), -4%; in test [5] (at 50.0 µM), 42.6%; in test [6] (setting [7]) it was 1%; in test [6] (setting [8]), 8%; in test [6] (at 50.0 µM), 86.8% (active).

Consider `CC1(C)N=c2cc3c(cc2N1c1ccc(Cl)cc1)=Nc1ccccc1N3c1ccc(Cl)cc1`, for which the growth inhibition was 17% in test [1] (setting [7]); -4% in test [1] (setting [8]); 96.1% (active) in test [1] (at 50.0 µM); 7% in test [2] (setting [7]); -4% in test [2] (setting [8]); 94.2% (active) in test [2] (at 50.0 µM). Also, the growth inhibition was 16% in test [3] (setting [7]); 1% in test [3] (setting [8]); 97.1% (active) in test [3] (at 50.0 µM); 10% in test [4] (setting [7]); -4% in test [4] (setting [8]); 95.2% (active) in test [4] (at 50.0 µM). The growth inhibition in test [5] (setting [7]) was 7%; in test [5] (setting [8]) it was 1%; in test [5] (at 50.0 µM), 94% (active); in test [6] (setting [7]), 35%; in test [6] (setting [8]), -5%; in test [6] (at 50.0 µM), 96.3% (active).

Regarding `NC(=S)N/N=C\c1nccc2c(C(F)(F)F)cccc12`, the growth inhibition in test [1] (setting [7]) is -4%; in test [1] (setting [8]), 96% (active); in test [1] (at 50.0 µM) it was 89% (active); in test [2] (setting [7]), 2%; in test [2] (setting [8]), 96% (active); in test [2] (at 50.0 µM) it was 91.4% (active). The growth inhibition in test [3] (setting [7]) was 6%; in test [3] (setting [8]), 96% (active); in test [3] (at 50.0 µM), 90.5% (active); in test [4] (setting [7]), -10%; in test [4] (setting [8]) it was 94% (active); in test [4] (at 50.0 µM) it was 88.2% (active). Besides, the growth inhibition in test [5] (setting [7]) is -5%; in test [5] (setting [8]) it was 95% (active); in test [5] (at 50.0 µM), 89.7% (active); in test [6] (setting [7]), 7%; in test [6] (setting [8]), 95% (active); in test [6] (at 50.0 µM), 89.2% (active).
